SMN2 splice enh – qHTS Assay for Enhancers of SMN2 Splice Variant Expression; HEK293 SMN2-luciferase splicing reporter, luminescence, 30-36 h; Potency, µM (series often up to 46.1 µM), for the others: at the highest dose activity change, positive = activation, actives largely listed as activators; 2.8% of 210,000 active; further: % of control where 0% means no effect; nearly all actives have a fitted effect of over 55% in size
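HEK293 cells carry an SMN2 […]–luciferase reporter in which exon 7 inclusion puts luciferase in frame. Cells were plated 10-12 h before compound addition, then incubated 30-36 h at 37C. ONE-Glo luminescence was read; sodium butyrate at 4.5 mM final served as control.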
ELG1 genotoxic – qHTS screen for small molecules that induce genotoxicity in human embryonic kidney (HEK293T) cells expressing luciferase-tagged ELG1; AID 504466, 2011; 1.3% of 330,000 active; Potency, µM (series often up to 46 µM), without a hit: at the top dose activity change, positive = activation, hits mostly activators; HEK293T ELG1-luciferase reporter, luminescence, 16 h; further: % of control where 0% means no effect; nearly all actives have a fitted effect of over 60% in size
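Genotoxic stress is detected as increased luminescence from luciferase-tagged ELG1 in HEK293T cells, measured with ONE-Glo after a 16 hr treatment at 37 °C.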
NPC1 prom act – qHTS Assay for NPC1 Promoter Activators; Potency, µM (top dose mostly 9.22 µM), for the others: top-dose activation, actives largely listed as activators; Huh7 NPC1 promoter luciferase reporter, 24 h; 2.4% of 320,000 active; AID 485313, 2010; further: % of control where 0% means no effect; nearly all actives have a fitted effect of over 60% in size
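NPC1 promoter–luciferase Huh7 cells; 24 h compound; luminescence.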
FLuc counter – qHTS profiling assay for firefly luciferase inhibitor/activator using purifed enzyme and Km concentrations of substrates (counterscreen for miR-21 project); Luciferin 4-monooxygenase (Photinus pyralis), P08659; purified FLuc, Km substrates, luminescence inhibition; Potency, µM (highest dose often 57.5 µM), for the others: top-dose activity change, negative = inhibition, hits mostly inhibitors; 6.9% of 360,000 active; AID 588342, 2011;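 further: plate controls were vehicle for no effect and reference inhibitor for full effect; nearly all actives have a fitted effect of over 55% in size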
Target sequence (P08659 whole entry, looked up): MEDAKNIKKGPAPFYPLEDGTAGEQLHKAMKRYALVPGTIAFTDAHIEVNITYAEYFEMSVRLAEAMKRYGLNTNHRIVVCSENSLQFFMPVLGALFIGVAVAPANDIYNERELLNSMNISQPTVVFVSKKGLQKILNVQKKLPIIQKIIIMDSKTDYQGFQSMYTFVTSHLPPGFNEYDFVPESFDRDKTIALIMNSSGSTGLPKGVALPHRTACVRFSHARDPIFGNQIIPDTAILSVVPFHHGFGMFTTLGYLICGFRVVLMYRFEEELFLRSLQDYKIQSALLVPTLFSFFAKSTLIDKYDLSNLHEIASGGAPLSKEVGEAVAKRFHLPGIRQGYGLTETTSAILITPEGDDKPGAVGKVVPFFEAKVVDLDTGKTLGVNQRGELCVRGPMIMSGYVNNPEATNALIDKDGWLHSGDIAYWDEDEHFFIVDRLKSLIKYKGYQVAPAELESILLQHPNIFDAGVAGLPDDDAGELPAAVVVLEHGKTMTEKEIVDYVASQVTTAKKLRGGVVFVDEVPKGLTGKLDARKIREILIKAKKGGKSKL
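Purified P. pyralis luciferase, 10 nM final, with Km-level 10 uM D-luciferin and 10 uM ATP in 50 mM Tris acetate pH 7.5, 10 mM Mg acetate, 0.01% Tween-20, 0.05% BSA; 6-point qHTS titration about 60 µM downward; luminescence read.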
Rab9 prom act – qHTS Assay for Rab9 Promoter Activators; Huh7 Rab9 promoter-luciferase reporter, luminescence, 24 h; Potency, µM (titrated, usually from 9.22 µM), for the others: at the top dose activation, negative = inhibition, hits mostly activators; 2.8% of 320,000 active; further: % of control where 0% means no effect; nearly all actives have a fitted effect of over 60% in size
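Luminescence from Amplite-detected luciferase (10 minutes, ambient) reports Rab9 promoter activation. Before that, stable Rab9-luciferase Huh7 cells (1500/well, reduced-serum OP-MEM I plus 10% FBS) were exposed to compound for 24 hours at 37C.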
Numbers without * were called inactive; ? = inconclusive; / = not tested or not shown; [ ] = remark or other dose. A selection: hits, their analogues and other compounds. The true share with any hit is near 7.4%. The call rests on the fitted dose curve; in most records, active means well fitted curve in the direction sought with a large enough effect; inconclusive means small, poorly fitted or top-dose-only effect, or another doubt; inactive means no such curve, though single readings can be large; an effect the other way counts as inactive or inconclusive. Potency means the concentration at half of the fitted maximal effect.

SMILES | SMN2 splice enh | ELG1 genotoxic | NPC1 prom act | FLuc counter | Rab9 prom act
COc1ccc(NC(=O)CSc2c(C(C)C)cnc3c2c(=O)n(C)c(=O)n3C)c(OC)c1 | / | / | / | 0% | /
CC(=O)c1cccc(NC(=O)CSc2ccc(-c3ccc4c(c3)OCO4)nn2)c1 | 12% | -3% | 27% | ? | ?
O=C(Nc1ccc(C(=O)N2CCCC2)cc1)c1ccc2c(c1)OCO2 | 16% | ? | ? | 15µM* | ?
CCN(CC(=O)Nc1ccccc1OC)C(=O)CN1C(=O)NC(C)(c2ccccc2)C1=O (stereo unspecified) | / | -2% | 0% | 1% | -2%
COc1cc(Cl)ccc1OCc1cc(C(=O)N2C[C@@H]3CCC[C@H]2C3)no1 | / | 2.9µM* | 3.2µM* | 9.5µM* | 4µM*
N/C(=N\O)C1COc2ccccc2O1 (stereo unspecified) | -12% | 6% | -7% | -1% | -3%
COc1ccc(CC(=O)Oc2ccc(F)c(F)c2)cc1S(=O)(=O)N1CCOCC1 | / | 0% | -2% | -1% | -7%
CCN(CC)S(=O)(=O)c1nnc(NC(=O)c2ccco2)s1 | / | 2% | 8% | 27µM* | 8%
CCCCN(C)C(=O)C1CCCN(c2ncnc3onc(-c4ccc(F)cc4)c23)C1 (stereo unspecified) | / | / | / | -8% | /
Cc1ccc(NC(=O)CSc2ccc3c(c2)OCCO3)nc1 | / | 2% | 0% | -6% | -2%
CC(C)(C)C(=O)Nc1ccc(-c2csnn2)cc1 | / | ? | ? | 24µM* | 2.8µM*
COc1ccc(NC(=O)CN2CCCCC2)c([N+](=O)[O-])c1 | 29% | 7% | 24% | ? | 11%
CC#CC(=O)N1CCC(n2nccc2NC(=O)c2ccc3c(c2)OCO3)CC1 | / | 17% | -7% | 3% | 20%
CCn1c(Cn2nnc(-c3ccccc3)n2)nnc1SCC(=O)Nc1ccc(C(C)=O)cc1 | 14% | 14% | ? | 19µM* | 24%
O=C(OCc1nnc(-c2ccccc2)o1)c1cccc(-n2cnnn2)c1 | / | 4% | 1% | 5% | 8%
CCCOc1ncnc2c1sc1nc3c(cc12)COC(C)(C)C3 | / | ? | 30% | ? | ?
O=C(O)c1c2c(nc3ccccc13)/C(=C/c1ccc(O)cc1)CC2 | -53% | -4% | ? | 0.54µM* | ?
COc1ccccc1Nc1nc(N)nc(CSC(=S)N2CCCCC2)n1 | / | 14% | 6% | 17µM* | 21%
COc1cc(OC)cc(C(=O)NC(=S)Nc2nc(-c3cc4ccccc4o3)cs2)c1 | / | -2% | -2% | 2% | -1%
Cc1cc(C)c(C#N)c(SCc2ccccc2[N+](=O)[O-])n1 | -22% | 1% | -1% | -13% | 0%
COc1ccc(C2=C/C(=C\c3cccc(OC(C)=O)c3)C(=O)O2)cc1 | ? | 2% | 0% | 24µM* | 2%
CC(=O)NC(=S)Nc1ccc(NC(=O)COc2ccc(C(C)C)cc2)cc1 | 6% | -2% | 0% | -15% | 0%
CN(C)CC[C@H](c1ccc(Br)cc1)c1ccccn1 | 0%[20.6 µM] | / | / | / | /
Cc1nn2cc(-c3ncc(C(F)(F)F)cc3Cl)cnc2c1Br | / | ? | 0.4µM* | 1.5µM* | 0.32µM*
CC1CCCC(NC(=O)COC(=O)c2cc(S(=O)(=O)N3CCOCC3)ccc2F)C1C (stereo unspecified) | / | -4% | -1% | 0% | -4%
SMILES | SMN2 splice enh | ELG1 genotoxic | NPC1 prom act | FLuc counter | Rab9 prom act
N#Cc1cn(-c2ccccc2)nc1-c1ccc2c(c1)OCCO2 | 14µM* | ? | ? | -12%[2.3 µM] | 4µM*
COc1ccc(C(=O)N=c2sc3cc(Cl)ccc3n2C)cc1 | 1% | / | / | -13% | /
Cc1ccc2nc(-c3ccccc3)cc(C(=O)N3CCN(S(=O)(=O)c4c(C)noc4C)CC3)c2c1 | / | -7% | 5% | 5.4µM* | 6%
CC(C)NC(=O)N(C)C[C@H]1Oc2ccc(NC(=O)Nc3ccccc3)cc2C(=O)N([C@@H](C)CO)C[C@@H]1C | / | -2% | / | / | /
COc1cc(CN(C(=O)c2ccccc2F)C2CCS(=O)(=O)C2)cc(OC)c1OC (stereo unspecified) | 10% | / | / | -2% | /
Nn1c(SCc2ccccc2)nc2c(cnn2-c2ccccc2)c1=O | 13µM* | ? | ? | 11µM* | 3.2µM*
COc1ccc(-c2nc(CS(=O)CC(=O)NCCCN3CCCC(C)C3)c(C)o2)cc1OC (stereo unspecified) | / | 7% | -2% | 1% | -4%
Fc1cccc2sc(Nc3nnc(-c4ccco4)o3)nc12 | 3.5µM* | 2.6µM* | 4µM* | 11µM* | 2.5µM*
Nc1ccc(/C=C/C(=O)c2cccs2)cc1 | / | ? | 4µM* | 1.3µM* | 3.5µM*
COc1ccc(-n2cc(CNCCc3cscn3)c(-c3ccccc3Cl)n2)cc1 | / | -2% | -1% | 24µM* | 0%
O=C(c1cc(COc2cccc(C(F)(F)F)c2)on1)N1CCC(c2ccccc2)CC1 | / | -12% | 0% | 6% | -4%
CCc1nnc(NC(=O)CSc2ccc(-c3cccs3)nn2)s1 | -5% | -14% | 0% | 11µM* | 2%
C[C@@](Cc1ccccc1)(C(=O)O)N1C(=O)c2ccc(C(=O)O)cc2C1=O | / | / | 1% | ? | 8%
COc1ccc(COc2ccccc2C(=O)Nc2ccccn2)cc1[N+](=O)[O-] | -1% | 1% | -4% | 0% | -4%
c1ccc(-n2ncc3c(NCc4ccccn4)ncnc32)cc1 | 27% | ? | 20% | ? | 20%
FC(F)(F)Oc1ccccc1-c1nnc(-c2cccc(C(F)(F)F)c2)o1 | / | -1% | 0% | -3% | -5%
CCN(CC)C(=O)Cn1cc(C(=O)C(=O)NCCCN2CCOCC2)c2ccccc21 | / | 3% | 2% | 1% | 9%
O=C(CSc1ncn[nH]1)Nc1nnc(-c2ccccc2)s1 | 7% | ? | 19% | 21µM* | ?
O=C(c1cccc(F)c1)N1CCc2ccccc21 | 13% | -4% | -2% | 2% | -5%
O=Cc1cn(-c2ccccc2)nc1-c1ccccc1 | / | 0% | 4% | 12µM* | -1%
Clc1ccc(N=c2ssnc2Cl)cc1 | -34% | -6% | 3% | ? | 1%
Cc1ccc(-c2nn(-c3ccccc3)cc2C(=O)Nc2ccc(C(=O)O)cc2)cc1 | 18µM* | 13% | 27% | 1.1µM* | ?
O=C(COc1ccc(F)cc1F)Nc1cccnc1 | / | 17% | 10% | -15% | 5%
N#C/C(=C\c1ccc(Sc2ccccc2)o1)c1nc2ccccc2[nH]1 | 11µM* | ? | 2.8µM* | 2.7µM* | 2.2µM*
CCOC(=O)c1sc(NC(=O)c2cccnc2)nc1C | -2% | ? | 16% | 15µM* | 25%
Cc1ccc2nc(-c3ccc(N4C(=O)CC(N5CCCC(C)C5)C4=O)cc3)sc2c1 (stereo unspecified) | 17% | / | / | 15µM* | /
COc1ccc(C(=O)Nc2nnc(SCC(=O)NC3CC3)s2)cc1 | / | ? | 1.4µM* | 1.2µM* | 2.5µM*
